Results taken from ChEMBL document CHEMBL1201862, “PubChem BioAssay data set” (2004).
Screen size: about 400,000 compounds; about 2,100 (0.53%) were called active. Inconclusive results (about 14%) are left out. No rule for the calls is given here. What follows is part of a selection rich in actives, with near analogues and random picks from the rest.

Molecular target: Ataxin-2 (Homo sapiens) (UniProt Q99700)
Test: qHTS for Inhibitors of ATXN expression.
Format: functional

Chain of Ataxin-2 (Homo sapiens) (Q99700 whole entry): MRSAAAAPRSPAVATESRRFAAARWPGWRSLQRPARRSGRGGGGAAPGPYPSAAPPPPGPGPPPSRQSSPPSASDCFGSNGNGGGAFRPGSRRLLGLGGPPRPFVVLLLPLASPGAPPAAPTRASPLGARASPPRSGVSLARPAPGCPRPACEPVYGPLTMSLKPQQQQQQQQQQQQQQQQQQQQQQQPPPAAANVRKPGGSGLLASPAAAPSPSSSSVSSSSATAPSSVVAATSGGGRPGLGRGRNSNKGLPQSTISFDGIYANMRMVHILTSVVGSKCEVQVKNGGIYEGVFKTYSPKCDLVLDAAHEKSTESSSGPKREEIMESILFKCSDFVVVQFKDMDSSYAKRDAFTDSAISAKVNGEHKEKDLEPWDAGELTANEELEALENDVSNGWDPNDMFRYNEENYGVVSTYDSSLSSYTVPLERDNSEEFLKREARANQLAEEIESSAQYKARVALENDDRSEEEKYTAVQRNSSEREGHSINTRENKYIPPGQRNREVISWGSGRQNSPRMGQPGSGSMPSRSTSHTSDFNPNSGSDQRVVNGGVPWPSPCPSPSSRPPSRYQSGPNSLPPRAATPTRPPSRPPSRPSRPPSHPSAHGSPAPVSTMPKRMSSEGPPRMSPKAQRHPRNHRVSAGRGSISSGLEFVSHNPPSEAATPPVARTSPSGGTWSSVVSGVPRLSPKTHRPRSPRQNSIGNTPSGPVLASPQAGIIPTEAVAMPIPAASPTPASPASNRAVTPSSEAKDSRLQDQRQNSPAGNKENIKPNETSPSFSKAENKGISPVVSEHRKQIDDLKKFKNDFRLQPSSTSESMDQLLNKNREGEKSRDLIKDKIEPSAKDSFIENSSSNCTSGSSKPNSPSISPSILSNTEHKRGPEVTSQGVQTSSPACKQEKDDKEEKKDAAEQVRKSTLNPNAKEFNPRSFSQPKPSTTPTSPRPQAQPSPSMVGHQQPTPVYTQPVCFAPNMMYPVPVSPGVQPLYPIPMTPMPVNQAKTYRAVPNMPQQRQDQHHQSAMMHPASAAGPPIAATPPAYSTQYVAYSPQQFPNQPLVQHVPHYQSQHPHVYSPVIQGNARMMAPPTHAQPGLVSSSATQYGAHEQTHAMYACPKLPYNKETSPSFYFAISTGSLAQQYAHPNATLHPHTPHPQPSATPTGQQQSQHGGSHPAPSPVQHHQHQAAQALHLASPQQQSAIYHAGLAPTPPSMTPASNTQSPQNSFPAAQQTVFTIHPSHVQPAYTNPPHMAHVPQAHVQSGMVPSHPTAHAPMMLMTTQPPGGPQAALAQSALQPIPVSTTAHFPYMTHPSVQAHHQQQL

Row | SMILES | Potency
1 | COc1ccccc1NC(=O)CN1CCN(CC(=O)Nc2ccc(Cl)c(C(F)(F)F)c2)CC1 | 44.7 µM (active)
2 | N#Cc1c(-c2ccc(Cl)cc2)c2c([nH]c1=O)-c1ccccc1OC2 | inactive
3 | COc1cccc(-n2c(C)cc(/C=C3/C(=N)N4C(=NC3=O)SN=C4S(C)(=O)=O)c2C)c1 | inactive
4 | O=C(Cn1[nH]c(=O)c2ccccc2c1=O)OCC(=O)c1ccc(F)c(F)c1 | inactive
5 | Cn1c(Cl)c(/C=N/OC(=O)C2CC2)c2ccccc21 | inactive
6 | O=C1OCCN1C(=O)[C@H]1[C@H](c2ccc(F)cc2)C(c2cccc(Cl)c2)=NN1c1ccccc1 | inactive
7 | COc1cccc(CN(C)C(=O)c2cc(S(=O)(=O)N3CCCC3)ccc2C)c1OC | inactive
8 | COC(=O)Cc1c(C)c2c(O)cc(C)cc2oc1=O | inactive
9 | CCOC(=O)[C@]12CCC=C1N(Cc1cccc3ccccc13)C(=O)[C@H](CC(=O)NCc1ccc(OC)c(OC)c1)C2 | 39.8 µM (active)
10 | O=C(CN1C(=O)NC2(CCCCC2)C1=O)Oc1ccc2ccc(=O)oc2c1 | inactive
11 | Cc1ccc(Sc2nc3ccc(C)cn3c(=O)c2/C=N/O)cc1 | inactive
12 | COc1ccc(NC(=O)c2cc3c(=O)n(C)c4ccccc4c3s2)cc1OC | inactive
13 | COc1ccccc1N(C(C)=O)C1=C(Cl)C(=O)c2ccccc2C1=O | inactive
14 | O=C(Cc1cccs1)Nc1ccc(F)c(S(=O)(=O)N2CCOCC2)c1 | inactive
15 | CCCc1nnc(SCC(=O)Nc2ccccc2F)o1 | inactive
16 | CCOC(=O)c1c(NC(=O)COc2ccccc2OCC)sc2c1CC(C)(C)NC2(C)C | 39.8 µM (active)
17 | COc1ccc(C2CC(c3ccccc3)=NN2c2ccc(Cl)c(C(=O)O)c2)cc1 (stereo unspecified) | inactive
18 | Cc1ccc(C)c(OCC(O)CN2CCC(CN3C(=O)c4cccc5cccc(c45)C3=O)CC2)c1 (stereo unspecified) | 39.8 µM (active)
19 | CCOc1cc(/C=N/NC(=O)C(C)Sc2ccccc2)ccc1O (stereo unspecified) | inactive
20 | COc1ccc(Cn2c(=O)[nH]c3cc(C(=O)NCCCN4CCCC4)ccc3c2=O)cc1 | inactive
21 | Cc1cc2c(cc1C)NC(CC(=O)Nc1ccccc1)C(=O)N2 (stereo unspecified) | inactive
22 | CCOC(=O)COc1ccccc1/C=C\[N+](=O)[O-] | 6.31 µM (active)
23 | O=C1OC(c2ccccc2)(c2cc(Br)ccc2O)c2ccccc21 (stereo unspecified) | 35.5 µM (active)
24 | CC(OC(=O)c1ccc(-n2cnnn2)cc1)C(=O)Nc1ccccc1[N+](=O)[O-] (stereo unspecified) | inactive
25 | CCN1CCN(c2nc3c(C)cccn3c(=O)c2/C=C(\C#N)C(=O)NC)CC1 | inactive
26 | Cc1ccc(OCCn2cc(/C=N/NC(=O)c3ccncc3)c3ccccc32)cc1 | inactive
